Biological target: AgAbp1
Assay: SPOT peptide array binding signal intensity (averaged, normalized) (arbitrary units (background-subtracted, floor 0; scale differs between SH3 domains)); higher = stronger binding of the SH3 domain to the peptide
How it was run: (§1)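 Detection of bound protein relied on anti-GST antibody, an HRP anti-mouse secondary and luminol, with imaging and quantification in Genespotter. The bound protein was GST-fused SH3 domains from four yeast species, incubated at 10 μg/ml overnight at 4°C in TBS-based blocking buffer on cellulose membranes carrying synthetic 15-mer peptides with cysteines replaced by serines. Binding signal is normalized, background-subtracted spot intensity averaged over replicates, in arbitrary units that differ between domains.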

Row | Binder | SPOT peptide array binding signal intensity
1 | PALPSLPPPPLLNVD | ≤ 0

Biological target: AgBbc1
Assay: as above
How it was run: as §1

Row | Binder | SPOT peptide array binding signal intensity
2 | PALPSLPPPPLLNVD | 0.5

Biological target: AgBem1-D1
Assay: as above
How it was run: as §1

Row | Binder | SPOT peptide array binding signal intensity
3 | PALPSLPPPPLLNVD | ≤ 0

Biological target: AgBzz1-D1
Assay: as above
How it was run: as §1

Row | Binder | SPOT peptide array binding signal intensity
4 | PALPSLPPPPLLNVD | ≤ 0

Biological target: AgBzz1-D2
Assay: as above
How it was run: as §1

Row | Binder | SPOT peptide array binding signal intensity
5 | PALPSLPPPPLLNVD | 8.5

Biological target: AgCyk3
Assay: as above
How it was run: as §1

Row | Binder | SPOT peptide array binding signal intensity
6 | PALPSLPPPPLLNVD | ≤ 0

Biological target: AgFus1
Assay: as above
How it was run: as §1

Row | Binder | SPOT peptide array binding signal intensity
7 | PALPSLPPPPLLNVD | ≤ 0

Biological target: AgHof1
Assay: as above
How it was run: as §1

Row | Binder | SPOT peptide array binding signal intensity
8 | PALPSLPPPPLLNVD | 1370

Biological target: AgHse1
Assay: as above
How it was run: as §1

Row | Binder | SPOT peptide array binding signal intensity
9 | PALPSLPPPPLLNVD | ≤ 0

Biological target: AgLsb1
Assay: as above
How it was run: as §1

Row | Binder | SPOT peptide array binding signal intensity
10 | PALPSLPPPPLLNVD | ≤ 0

Biological target: AgLsb4
Assay: as above
How it was run: as §1

Row | Binder | SPOT peptide array binding signal intensity
11 | PALPSLPPPPLLNVD | ≤ 0

Biological target: AgMyo5
Assay: as above
How it was run: as §1

Row | Binder | SPOT peptide array binding signal intensity
12 | PALPSLPPPPLLNVD | 2040

Biological target: AgNbp2
Assay: as above
How it was run: as §1

Row | Binder | SPOT peptide array binding signal intensity
13 | PALPSLPPPPLLNVD | ≤ 0

Biological target: AgRvs167
Assay: as above
How it was run: as §1

Row | Binder | SPOT peptide array binding signal intensity
14 | PALPSLPPPPLLNVD | ≤ 0

Biological target: AgSho1
Assay: as above
How it was run: as §1

Row | Binder | SPOT peptide array binding signal intensity
15 | PALPSLPPPPLLNVD | 77.5

Biological target: AgSla1-D1-D2
Assay: as above
How it was run: as §1

Row | Binder | SPOT peptide array binding signal intensity
16 | PALPSLPPPPLLNVD | ≤ 0

Biological target: AgSla1-D3
Assay: as above
How it was run: as §1

Row | Binder | SPOT peptide array binding signal intensity
17 | PALPSLPPPPLLNVD | ≤ 0

Biological target: CaAbp1-D1
Assay: as above
How it was run: as §1

Row | Binder | SPOT peptide array binding signal intensity
18 | PALPSLPPPPLLNVD | 12

Biological target: CaAbp1-D2
Assay: as above
How it was run: as §1

Row | Binder | SPOT peptide array binding signal intensity
19 | PALPSLPPPPLLNVD | 22

Biological target: CaBbc1
Assay: as above
How it was run: as §1

Row | Binder | SPOT peptide array binding signal intensity
20 | PALPSLPPPPLLNVD | ≤ 0

Biological target: CaBem1-D1
Assay: as above
How it was run: as §1

Row | Binder | SPOT peptide array binding signal intensity
21 | PALPSLPPPPLLNVD | ≤ 0

Biological target: CaBzz1-D1
Assay: as above
How it was run: as §1

Row | Binder | SPOT peptide array binding signal intensity
22 | PALPSLPPPPLLNVD | ≤ 0

Biological target: CaBzz1-D2
Assay: as above
How it was run: as §1

Row | Binder | SPOT peptide array binding signal intensity
23 | PALPSLPPPPLLNVD | 1

Biological target: CaCyk3
Assay: as above
How it was run: as §1

Row | Binder | SPOT peptide array binding signal intensity
24 | PALPSLPPPPLLNVD | ≤ 0

Biological target: CaFus1
Assay: as above
How it was run: as §1

Row | Binder | SPOT peptide array binding signal intensity
25 | PALPSLPPPPLLNVD | ≤ 0

Biological target: CaHof1
Assay: as above
How it was run: as §1

Row | Binder | SPOT peptide array binding signal intensity
26 | PALPSLPPPPLLNVD | 1170

Biological target: CaHse1
Assay: as above
How it was run: as §1

Row | Binder | SPOT peptide array binding signal intensity
27 | PALPSLPPPPLLNVD | 0.25

Biological target: CaLsb1
Assay: as above
How it was run: as §1

Row | Binder | SPOT peptide array binding signal intensity
28 | PALPSLPPPPLLNVD | 0.25

Biological target: CaLsb4
Assay: as above
How it was run: as §1

Row | Binder | SPOT peptide array binding signal intensity
29 | PALPSLPPPPLLNVD | ≤ 0

Biological target: CaMyo5
Assay: as above
How it was run: as §1

Row | Binder | SPOT peptide array binding signal intensity
30 | PALPSLPPPPLLNVD | 293

Biological target: CaNbp2
Assay: as above
How it was run: as §1

Row | Binder | SPOT peptide array binding signal intensity
31 | PALPSLPPPPLLNVD | ≤ 0

Biological target: CaRvs167
Assay: as above
How it was run: as §1

Row | Binder | SPOT peptide array binding signal intensity
32 | PALPSLPPPPLLNVD | ≤ 0

Biological target: CaRvs167-3
Assay: as above
How it was run: as §1

Row | Binder | SPOT peptide array binding signal intensity
33 | PALPSLPPPPLLNVD | ≤ 0

Biological target: CaSho1
Assay: as above
How it was run: as §1

Row | Binder | SPOT peptide array binding signal intensity
34 | PALPSLPPPPLLNVD | 8.5

Biological target: CaSla1-D1-D2
Assay: as above
How it was run: as §1

Row | Binder | SPOT peptide array binding signal intensity
35 | PALPSLPPPPLLNVD | ≤ 0

Biological target: CaSla1-D3
Assay: as above
How it was run: as §1

Row | Binder | SPOT peptide array binding signal intensity
36 | PALPSLPPPPLLNVD | ≤ 0

Biological target: ScAbp1
Assay: as above
How it was run: as §1

Row | Binder | SPOT peptide array binding signal intensity
37 | PALPSLPPPPLLNVD | ≤ 0

Biological target: ScBbc1
Assay: as above
How it was run: as §1

Row | Binder | SPOT peptide array binding signal intensity
38 | PALPSLPPPPLLNVD | ≤ 0

Biological target: ScBem1-D1
Assay: as above
How it was run: as §1

Row | Binder | SPOT peptide array binding signal intensity
39 | PALPSLPPPPLLNVD | ≤ 0

Biological target: ScBzz1-D1
Assay: as above
How it was run: as §1

Row | Binder | SPOT peptide array binding signal intensity
40 | PALPSLPPPPLLNVD | 15.5

Biological target: ScBzz1-D2
Assay: as above
How it was run: as §1

Row | Binder | SPOT peptide array binding signal intensity
41 | PALPSLPPPPLLNVD | 10.5

Biological target: ScCyk3
Assay: as above
How it was run: as §1

Row | Binder | SPOT peptide array binding signal intensity
42 | PALPSLPPPPLLNVD | ≤ 0

Biological target: ScFus1
Assay: as above
How it was run: as §1

Row | Binder | SPOT peptide array binding signal intensity
43 | PALPSLPPPPLLNVD | ≤ 0

Biological target: ScHof1
Assay: as above
How it was run: as §1

Row | Binder | SPOT peptide array binding signal intensity
44 | PALPSLPPPPLLNVD | 3250

Biological target: ScHse1
Assay: as above
How it was run: as §1

Row | Binder | SPOT peptide array binding signal intensity
45 | PALPSLPPPPLLNVD | 128

Biological target: ScLsb1
Assay: as above
How it was run: as §1

Row | Binder | SPOT peptide array binding signal intensity
46 | PALPSLPPPPLLNVD | ≤ 0

Biological target: ScLsb2
Assay: as above
How it was run: as §1

Row | Binder | SPOT peptide array binding signal intensity
47 | PALPSLPPPPLLNVD | ≤ 0

Biological target: ScLsb3
Assay: as above
How it was run: as §1

Row | Binder | SPOT peptide array binding signal intensity
48 | PALPSLPPPPLLNVD | 6.5

Biological target: ScLsb4
Assay: as above
How it was run: as §1

Row | Binder | SPOT peptide array binding signal intensity
49 | PALPSLPPPPLLNVD | ≤ 0

Biological target: ScMyo3
Assay: as above
How it was run: as §1

Row | Binder | SPOT peptide array binding signal intensity
50 | PALPSLPPPPLLNVD | 1950

Biological target: ScMyo5
Assay: as above
How it was run: as §1

Row | Binder | SPOT peptide array binding signal intensity
51 | PALPSLPPPPLLNVD | 1820

Biological target: ScNbp2
Assay: as above
How it was run: as §1

Row | Binder | SPOT peptide array binding signal intensity
52 | PALPSLPPPPLLNVD | ≤ 0

Biological target: ScPex13
Assay: as above
How it was run: as §1

Row | Binder | SPOT peptide array binding signal intensity
53 | PALPSLPPPPLLNVD | ≤ 0

Biological target: ScRvs167
Assay: as above
How it was run: as §1

Row | Binder | SPOT peptide array binding signal intensity
54 | PALPSLPPPPLLNVD | ≤ 0

Biological target: ScSho1
Assay: as above
How it was run: as §1

Row | Binder | SPOT peptide array binding signal intensity
55 | PALPSLPPPPLLNVD | 542

Biological target: ScSla1-D1-D2
Assay: as above
How it was run: as §1

Row | Binder | SPOT peptide array binding signal intensity
56 | PALPSLPPPPLLNVD | ≤ 0

Biological target: ScSla1-D3
Assay: as above
How it was run: as §1

Row | Binder | SPOT peptide array binding signal intensity
57 | PALPSLPPPPLLNVD | 1.25

Biological target: SpAbp1-D1
Assay: as above
How it was run: as §1

Row | Binder | SPOT peptide array binding signal intensity
58 | PALPSLPPPPLLNVD | ≤ 0

Biological target: SpBbc1
Assay: as above
How it was run: as §1

Row | Binder | SPOT peptide array binding signal intensity
59 | PALPSLPPPPLLNVD | 1

Biological target: SpBzz1-D1
Assay: as above
How it was run: as §1

Row | Binder | SPOT peptide array binding signal intensity
60 | PALPSLPPPPLLNVD | 94

Biological target: SpBzz1-D2
Assay: as above
How it was run: as §1

Row | Binder | SPOT peptide array binding signal intensity
61 | PALPSLPPPPLLNVD | 1

Biological target: SpCyk3
Assay: as above
How it was run: as §1

Row | Binder | SPOT peptide array binding signal intensity
62 | PALPSLPPPPLLNVD | ≤ 0

Biological target: SpHof1
Assay: as above
How it was run: as §1

Row | Binder | SPOT peptide array binding signal intensity
63 | PALPSLPPPPLLNVD | ≤ 0

Biological target: SpHof1-2
Assay: as above
How it was run: as §1

Row | Binder | SPOT peptide array binding signal intensity
64 | PALPSLPPPPLLNVD | 1210

Biological target: SpHof1-3
Assay: as above
How it was run: as §1

Row | Binder | SPOT peptide array binding signal intensity
65 | PALPSLPPPPLLNVD | 326

Biological target: SpHse1
Assay: as above
How it was run: as §1

Row | Binder | SPOT peptide array binding signal intensity
66 | PALPSLPPPPLLNVD | ≤ 0

Biological target: SpLsb1
Assay: as above
How it was run: as §1

Row | Binder | SPOT peptide array binding signal intensity
67 | PALPSLPPPPLLNVD | ≤ 0

Biological target: SpLsb4
Assay: as above
How it was run: as §1

Row | Binder | SPOT peptide array binding signal intensity
68 | PALPSLPPPPLLNVD | ≤ 0

Biological target: SpMyo1
Assay: as above
How it was run: as §1

Row | Binder | SPOT peptide array binding signal intensity
69 | PALPSLPPPPLLNVD | 1260

Biological target: SpNbp2
Assay: as above
How it was run: as §1

Row | Binder | SPOT peptide array binding signal intensity
70 | PALPSLPPPPLLNVD | ≤ 0

Biological target: SpPex13
Assay: as above
How it was run: as §1

Row | Binder | SPOT peptide array binding signal intensity
71 | PALPSLPPPPLLNVD | ≤ 0

Biological target: SpRvs167
Assay: as above
How it was run: as §1

Row | Binder | SPOT peptide array binding signal intensity
72 | PALPSLPPPPLLNVD | 0.5

Biological target: SpSla1-D1-D2
Assay: as above
How it was run: as §1

Row | Binder | SPOT peptide array binding signal intensity
73 | PALPSLPPPPLLNVD | ≤ 0

Biological target: SpSla1-D3
Assay: as above
How it was run: as §1

Row | Binder | SPOT peptide array binding signal intensity
74 | PALPSLPPPPLLNVD | ≤ 0

— the supplement of paper PMC4466140
